# Source: PubChem BioAssay (NCI)
# Compounds without any hit were thinned out: in the full panel of roughly 79,000, 15% have a hit. Values without a mark were called inactive. Activity calls are given as the source filed them. Cut-off read from the data, not from the text of the source: active = growth inhibition above about 70%; inactive = the rest.
# Key:
# [1] = NCI Yeast Anticancer Drug Screen. Data for the rad52 strain (AID 147);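 note: 0% = growth of vehicle-treated control cultures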; details: S. cerevisiae rad52 mutant growth inhibition, hits give high values
# How it was run: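 Inhibition of yeast growth, referenced to vehicle controls, was the measured output for a strain with defective DNA damage repair.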
# [2] = NCI Yeast Anticancer Drug Screen. Data for the wt1 strain (AID 149);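 note: 0% = growth of vehicle-treated wt1 cultures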; details: S. cerevisiae wt1 strain (SPY 50644) growth inhibition, hits give high values
# How it was run: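 Growth inhibition read against vehicle controls after compound exposure of the wt1 yeast strain.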
# [3] = NCI Yeast Anticancer Drug Screen. Data for the rad50EPP+ strain (AID 151);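 note: 0% = growth of vehicle-treated control cultures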; details: S. cerevisiae rad50 mutant strain, hits give high values
# How it was run: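 Genetically defined yeast (rad50EPP+, DNA damage repair alteration) is grown with compound, and inhibition of growth is expressed relative to vehicle-treated controls.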
# [4] = NCI Yeast Anticancer Drug Screen. Data for the rad50 strain (AID 155);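 note: 0% = growth of vehicle-only cultures of the same strain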; details: S. cerevisiae rad50 strain growth inhibition, hits give high values
# How it was run: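 Readout: growth inhibition relative to vehicle-treated cultures. Compound exposure was carried out in a genetically defined yeast strain deficient in DNA damage repair.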
# [5] = NCI Yeast Anticancer Drug Screen. Data for the mec2-1 strain (AID 157); details: S. cerevisiae mec2-1 strain, hits give high values
# How it was run: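 Each compound was tested on mec2-1 yeast, a strain altered in DNA damage repair or cell cycle control. Growth inhibition is reported relative to vehicle.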
# [6] = NCI Yeast Anticancer Drug Screen. Data for the rad14 strain (AID 159);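 note: 0% = growth of vehicle-treated control cultures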; details: S. cerevisiae rad14 strain growth inhibition, hits give high values
# How it was run: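 Growth inhibition vs vehicle controls; genetically altered yeast strain (DNA damage repair defect) treated with test compounds.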
# [7] = NCI Yeast Anticancer Drug Screen. Data for the sgs1 mgt1 strain (AID 161);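 note: 0% = growth of cultures given vehicle only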; details: S. cerevisiae sgs1 mgt1 strain, hits give high values
# How it was run: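 Genetically altered yeast, compound exposure, growth inhibition relative to vehicle.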
# [8] = NCI Yeast Anticancer Drug Screen. Data for the cln2 rad14 strain (AID 165);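 note: 0% = growth equal to vehicle treated cultures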; details: S. cerevisiae cln2 rad14 strain, hits give high values
# How it was run: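 Test compounds were added to cln2 rad14 yeast cultures; inhibition of growth was then determined by comparison with vehicle treatment.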
# [9] = NCI Yeast Anticancer Drug Screen. Data for the bub3 strain (AID 167); details: S. cerevisiae bub3 mutant strain, hits give high values
# How it was run: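 Readout: yeast growth inhibition, expressed relative to vehicle-only wells. The test organism is a mutant strain from a panel with lesions in DNA repair or checkpoint genes.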
# [10] = NCI Yeast Anticancer Drug Screen. Data for the mlh1 strain (AID 171);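 note: 0% = growth of vehicle-treated control cultures of the same strain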; details: S. cerevisiae mlh1 strain growth inhibition, hits give high values
# How it was run: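 Inhibition values reflect reduced yeast growth in the presence of compound, referenced to vehicle controls, using a strain chosen for its alteration in DNA repair or cell cycle control.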
# [11] = NCI Yeast Anticancer Drug Screen. Data for the sgs1 strain (AID 173);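 note: 0% = growth of vehicle-only control cultures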; details: S. cerevisiae sgs1 mutant, hits give high values
# How it was run: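 Vehicle-treated cultures served as reference for growth inhibition of a yeast strain altered in DNA damage repair or cell cycle control after compound exposure.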
# [12] = NCI Yeast Anticancer Drug Screen. Data for the mlh1 rad18 strain (AID 175); details: S. cerevisiae mlh1 rad18 strain growth inhibition, hits give high values
# How it was run: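 Inhibition values reflect reduced growth of mutant yeast versus vehicle-treated controls following compound exposure; the mutations affect DNA damage repair.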
# [13] = NCI Yeast Anticancer Drug Screen. Data for the rad18 strain (AID 177); details: S. cerevisiae rad18 mutant growth inhibition, hits give high values
# How it was run: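 Steps: expose repair-mutant yeast to compound; measure growth; express as inhibition relative to vehicle control.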
# [14] = NCI Yeast Anticancer Drug Screen. Data for the mgt1 strain (AID 153); details: S. cerevisiae mgt1 mutant growth inhibition, hits give high values
# How it was run: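 In the mgt1 strain, test compounds were added and growth inhibition was determined relative to vehicle-treated controls.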
# [15] = NCI Yeast Anticancer Drug Screen. Data for the CLN2oe strain (AID 163);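 note: 0% = growth of vehicle-only control cultures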; details: S. cerevisiae CLN2oe strain, hits give high values
# How it was run: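 First, the altered yeast strain was treated with each compound; second, its growth was measured; finally, inhibition was derived by comparison with vehicle controls.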
# [16] = NCI Yeast Anticancer Drug Screen. Data for the wt2 strain (AID 169);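 note: 0% = growth of vehicle-treated yeast cultures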; details: S. cerevisiae wt2 strain growth inhibition, hits give high values
# How it was run: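 The panel's yeast strains carry defined changes in DNA repair or cell cycle genes. Each strain is grown with compound, and growth loss is scored relative to vehicle.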
# [17] = at 5.0 µM (retest, dose inferred, filed as 0.5)
# [18] = at 50.0 µM (retest, dose inferred, filed as 5.0)
smiles,measurement,setting,value
Cc1cc2c3ccccc3c3ccccc3c2nn1,growth inhibition,[1]; at 1.2 µM,2%
same,growth inhibition,[1]; at 3.7 µM,21%
same,growth inhibition,[1]; at 11.0 µM,60%
same,growth inhibition,[1]; at 33.0 µM,74% (active)
same,growth inhibition,[1]; at 100.0 µM,80% (active)
same,growth inhibition,[2]; at 1.2 µM,-7%
same,growth inhibition,[2]; at 3.7 µM,-6%
same,growth inhibition,[2]; at 11.0 µM,-8%
same,growth inhibition,[2]; at 33.0 µM,-8%
same,growth inhibition,[2]; at 100.0 µM,-5%
same,growth inhibition,[3]; at 1.2 µM,13%
same,growth inhibition,[3]; at 3.7 µM,38%
same,growth inhibition,[3]; at 11.0 µM,56%
same,growth inhibition,[3]; at 33.0 µM,60%
same,growth inhibition,[3]; at 100.0 µM,52%
same,growth inhibition,[4]; at 1.2 µM,5%
same,growth inhibition,[4]; at 3.7 µM,25%
same,growth inhibition,[4]; [17],2%
same,growth inhibition,[4]; at 11.0 µM,72% (active)
same,growth inhibition,[4]; at 33.0 µM,83% (active)
same,growth inhibition,[4]; [18],77% (active)
same,growth inhibition,[4]; at 50.0 µM,94.7% (active)
same,growth inhibition,[4]; at 100.0 µM,79% (active)
same,growth inhibition,[5]; at 1.2 µM,2%
same,growth inhibition,[5]; at 3.7 µM,0%
same,growth inhibition,[5]; [17],-46%
same,growth inhibition,[5]; at 11.0 µM,10%
same,growth inhibition,[5]; at 33.0 µM,7%
same,growth inhibition,[5]; [18],-15%
same,growth inhibition,[5]; at 50.0 µM,21.8%
same,growth inhibition,[5]; at 100.0 µM,12%
same,growth inhibition,[6]; at 1.2 µM,3%
same,growth inhibition,[6]; at 3.7 µM,8%
same,growth inhibition,[6]; at 11.0 µM,15%
same,growth inhibition,[6]; at 33.0 µM,15%
same,growth inhibition,[6]; at 100.0 µM,15%
same,growth inhibition,[7]; [17],-61%
same,growth inhibition,[7]; [18],-15%
same,growth inhibition,[7]; at 50.0 µM,36.5%
same,growth inhibition,[8]; [17],-59%
same,growth inhibition,[8]; [18],-24%
same,growth inhibition,[8]; at 50.0 µM,27.5%
same,growth inhibition,[9]; at 1.2 µM,-9%
same,growth inhibition,[9]; at 3.7 µM,-1%
same,growth inhibition,[9]; [17],-64%
same,growth inhibition,[9]; at 11.0 µM,7%
same,growth inhibition,[9]; at 33.0 µM,9%
same,growth inhibition,[9]; [18],-31%
same,growth inhibition,[9]; at 50.0 µM,29.1%
same,growth inhibition,[9]; at 100.0 µM,11%
same,growth inhibition,[10]; at 1.2 µM,5%
same,growth inhibition,[10]; at 3.7 µM,-6%
same,growth inhibition,[10]; at 11.0 µM,0%
same,growth inhibition,[10]; at 33.0 µM,1%
same,growth inhibition,[10]; at 100.0 µM,-3%
same,growth inhibition,[11]; at 1.2 µM,-3%
same,growth inhibition,[11]; at 3.7 µM,-6%
same,growth inhibition,[11]; at 11.0 µM,0%
same,growth inhibition,[11]; at 33.0 µM,12%
same,growth inhibition,[11]; at 100.0 µM,11%
same,growth inhibition,[12]; [17],-88%
same,growth inhibition,[12]; [18],-13%
same,growth inhibition,[12]; at 50.0 µM,60.4%
same,growth inhibition,[13]; at 1.2 µM,-2%
same,growth inhibition,[13]; at 3.7 µM,2%
same,growth inhibition,[13]; at 11.0 µM,10%
same,growth inhibition,[13]; at 33.0 µM,12%
same,growth inhibition,[13]; at 100.0 µM,10%
CC(C)CCCC(C)C1CCC2C3CCC4=CC(=O)/C(=C\O)CC4(C)C3CCC12C (stereo not drawn),growth inhibition,[1]; at 1.2 µM,1%
same,growth inhibition,[1]; at 3.7 µM,2%
same,growth inhibition,[1]; at 11.0 µM,3%
same,growth inhibition,[1]; at 33.0 µM,6%
same,growth inhibition,[1]; at 100.0 µM,25%
same,growth inhibition,[2]; at 1.2 µM,1%
same,growth inhibition,[2]; at 3.7 µM,1%
same,growth inhibition,[2]; at 11.0 µM,2%
same,growth inhibition,[2]; at 33.0 µM,3%
same,growth inhibition,[2]; at 100.0 µM,16%
same,growth inhibition,[14]; at 1.2 µM,-1%
same,growth inhibition,[14]; at 3.7 µM,1%
same,growth inhibition,[14]; at 11.0 µM,1%
same,growth inhibition,[14]; at 33.0 µM,0%
same,growth inhibition,[14]; at 100.0 µM,6%
same,growth inhibition,[4]; at 1.2 µM,1%
same,growth inhibition,[4]; at 3.7 µM,0%
same,growth inhibition,[4]; [17],5%
same,growth inhibition,[4]; at 11.0 µM,-2%
same,growth inhibition,[4]; at 33.0 µM,0%
same,growth inhibition,[4]; [18],47%
same,growth inhibition,[4]; at 50.0 µM,15.9%
same,growth inhibition,[4]; at 100.0 µM,21%
same,growth inhibition,[5]; at 1.2 µM,-2%
same,growth inhibition,[5]; at 3.7 µM,-6%
same,growth inhibition,[5]; [17],3%
same,growth inhibition,[5]; at 11.0 µM,-7%
same,growth inhibition,[5]; at 33.0 µM,-2%
same,growth inhibition,[5]; [18],45%
same,growth inhibition,[5]; at 50.0 µM,6.2%
same,growth inhibition,[5]; at 100.0 µM,22%
same,growth inhibition,[6]; at 1.2 µM,1%
same,growth inhibition,[6]; at 3.7 µM,2%
same,growth inhibition,[6]; at 11.0 µM,3%
same,growth inhibition,[6]; at 33.0 µM,7%
same,growth inhibition,[6]; at 100.0 µM,20%
same,growth inhibition,[7]; [17],7%
same,growth inhibition,[7]; [18],48%
same,growth inhibition,[7]; at 50.0 µM,14.9%
same,growth inhibition,[15]; at 1.2 µM,-3%
same,growth inhibition,[15]; at 3.7 µM,-5%
same,growth inhibition,[15]; at 11.0 µM,-10%
same,growth inhibition,[15]; at 33.0 µM,-18%
same,growth inhibition,[15]; at 100.0 µM,2%
same,growth inhibition,[8]; [17],0%
same,growth inhibition,[8]; [18],26%
same,growth inhibition,[8]; at 50.0 µM,48.5%
same,growth inhibition,[9]; at 1.2 µM,4%
same,growth inhibition,[9]; at 3.7 µM,-1%
same,growth inhibition,[9]; [17],6%
same,growth inhibition,[9]; at 11.0 µM,-10%
same,growth inhibition,[9]; at 33.0 µM,-9%
same,growth inhibition,[9]; [18],54%
same,growth inhibition,[9]; at 50.0 µM,47.8%
same,growth inhibition,[9]; at 100.0 µM,21%
same,growth inhibition,[16]; at 1.2 µM,2%
same,growth inhibition,[16]; at 3.7 µM,0%
same,growth inhibition,[16]; at 11.0 µM,2%
same,growth inhibition,[16]; at 33.0 µM,1%
same,growth inhibition,[16]; at 100.0 µM,10%
